Inconclusive results are not listed. Calls of active or inactive are those of the source. The calls were made as follows, unless noted: active = hit-call score of the fitted dose curve at least 0.9, where 1 is the maximum; inconclusive = response in the unintended direction; inactive = score below 0.9.
How the values were obtained:
[1] = tested on: SRY-box transcription factor 17 (SOX17) Protein Expression, Deisenroth Lab, SOX17 (gene 64321); experiment: CCTE_Deisenroth_DEVTOX-GLR_Pluri_SOX17: CCTE's DevTox GLR-Pluri Assay Evaluation of SRY-box transcription factor 17 (SOX17) Protein Expression, Deisenroth Lab (AID 2284427)
Outline: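 Seed cells 24 h; differentiate 48 h, dosing at 0 and 24 h (1 nM - 200 uM); fix, stain nuclei, image 5 fields per well; count SOX17+ cells over total cells and subtract 0.2% DMSO control.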

[2] = tested on: SRY-box transcription factor 2 (SOX2) Protein Expression, Deisenroth Lab, SOX2 (gene 6657); experiment: CCTE_Deisenroth_DEVTOX-GLR_Pluri_SOX2: CCTE's DevTox GLR-Pluri Assay Evaluation of SRY-box transcription factor 2 (SOX2) Protein Expression, Deisenroth Lab (AID 2284428; active = hit-call score of the fitted dose curve at least 0.9, where 1 is the maximum; inactive = score below 0.9)
Procedure: CCTE_Deisenroth_DEVTOX-GLR_Pluri assay is a cell-based, multiplex-readout assay that uses RUES2-GLR, a human pluripotent cell line, with measurements taken at 48 hours after chemical dosing in a 384-well microplateCCTE_Deisenroth_DEVTOX-GLR_Pluri_SOX2 is 1 of 4 assay components calculated from the CCTE_Deisenroth_DEVTOX-GLR_Pluri assay and it measures an the percentage of cells in an pluripotent state. Using a type of inducible fluorescent protein reporter, gain-of-signal activity can be used to understand changes in gene expression with fluorescent microscopy. The percentage of SOX2+ cells are determined by calculating the number of SOX2+ cells divided by the cell count. To generalize the intended target to other relatable targets, this assay component is annotated to the transcription factor intended target family, where the subfamily is SRY-related HMG-box.Data from the assay component CCTE_Deisenroth_DEVTOX-GLR_Pluri_SOX2 was analyzed as 1 assay endpoint. The endpoint is the percent change in the SOX2+ cell population relative to the 0.2% DMSO control in the CCTE_Deisenroth_DEVTOX-GLR_Pluri assay. Furthermore, this assay endpoint can be referred to as a primary readout, because this assay has produced multiple assay endpoints where this one serves as a measure of […].
All assay protocols are aligned to the DevTox GLR-Endo assay workflow. […]

[3] = tested on: Brachyury (BRA) Protein Expression, Deisenroth Lab, TBXT (gene 6862); experiment: CCTE_Deisenroth_DEVTOX-GLR_Pluri_BRA: CCTE's DevTox GLR-Pluri Assay Evaluation of Brachyury (BRA) Protein Expression, Deisenroth Lab (AID 2284429)
Outline: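 An inducible fluorescent BRA reporter in RUES2-GLR cells tracks mesoderm differentiation. Compounds (10 concentrations, 1 nM - 200 uM) are dosed twice within a 48-h differentiation. The endpoint subtracts the 0.2% DMSO control from percent BRA+ cells.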

[4] = CCTE_Deisenroth_DEVTOX-GLR_Pluri_CellCount: Viability Assessment in CCTE's DevTox GLR-Pluri Assay Evaluation of Total Cell Counts, Deisenroth Lab (AID 2284430; active = hit-call score of the fitted dose curve at least 0.9, where 1 is the maximum; inactive = score below 0.9)
Outline: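 RUES2-GLR human pluripotent cells, seeded 24 h, then differentiated 48 h with two chemical exposures 24 h apart; 10-point series 1 nM - 200 uM. Fixed, nuclear-stained, imaged (5 fields/well); nuclei count as % change vs 0.2% DMSO.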

Measured: AC50

CS(=O)(=O)OCCCCOS(C)(=O)=O
active: [1] 45.4 µM | [2] 2.44 µM | [3] 50.7 µM | [4] 20.1 µM
